# Sampled rows, rich in hits. Any-hit rate of the full collection: about 3.5%.
# GPR151 activ: activators of human GPR151, primary screen, cell-based, PathHunter beta-arrestin, luminescence; activation, % at 11.2 µM; PathHunter beta-arrestin GPR151 cells; 1% of 650,000 active; in the data active = activation above about 4.9%;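 note: 0% = median of compound wells and 100% = cells with positive control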
# TEAD-YAP inh: TEAD-YAP interaction inhibition, primary screen, TEAD-YAP interaction inhibitor project, luminescence, HEK-TIYL cells; TEAD-Gal4/YAP UAS-luciferase luminescence; AID 1259422, 2018; 1.4% of 640,000 active; inhibition, % at 9.12 µM; in the data active = inhibition above about 32%;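 note: 0% = median of test compound wells and 100% = reference inhibitor wells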
# MITF inh: MITF inhibitors, primary screen, biochemical, AlphaScreen, human; Microphthalmia-associated transcription factor (Homo sapiens), O75030; AlphaScreen MITF homodimerization, bead proximity signal; inhibition, % at 2.6 µM; 0.91% of 650,000 active; AID 1259374, 2018; in the data active = inhibition above about 50%;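 note: 0% = vehicle wells with protein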
# FBW7 activator: FBW7 E3 ligase activators, primary screen, biochemical, AlphaScreen, human | F-box/WD repeat-containing protein 7 (Homo sapiens), Q969H0 | AlphaScreen FBW7–phospho-cyclin E peptide binding, activator screen | normalized activity (activation), % at 26.1 µM | 0.13% of 650,000 active; in the data active = normalized activity above about 1.9%;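 note: purified mutant Fbw7 with reduced substrate affinity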
# Target sequence (Q969H0 whole entry, looked up): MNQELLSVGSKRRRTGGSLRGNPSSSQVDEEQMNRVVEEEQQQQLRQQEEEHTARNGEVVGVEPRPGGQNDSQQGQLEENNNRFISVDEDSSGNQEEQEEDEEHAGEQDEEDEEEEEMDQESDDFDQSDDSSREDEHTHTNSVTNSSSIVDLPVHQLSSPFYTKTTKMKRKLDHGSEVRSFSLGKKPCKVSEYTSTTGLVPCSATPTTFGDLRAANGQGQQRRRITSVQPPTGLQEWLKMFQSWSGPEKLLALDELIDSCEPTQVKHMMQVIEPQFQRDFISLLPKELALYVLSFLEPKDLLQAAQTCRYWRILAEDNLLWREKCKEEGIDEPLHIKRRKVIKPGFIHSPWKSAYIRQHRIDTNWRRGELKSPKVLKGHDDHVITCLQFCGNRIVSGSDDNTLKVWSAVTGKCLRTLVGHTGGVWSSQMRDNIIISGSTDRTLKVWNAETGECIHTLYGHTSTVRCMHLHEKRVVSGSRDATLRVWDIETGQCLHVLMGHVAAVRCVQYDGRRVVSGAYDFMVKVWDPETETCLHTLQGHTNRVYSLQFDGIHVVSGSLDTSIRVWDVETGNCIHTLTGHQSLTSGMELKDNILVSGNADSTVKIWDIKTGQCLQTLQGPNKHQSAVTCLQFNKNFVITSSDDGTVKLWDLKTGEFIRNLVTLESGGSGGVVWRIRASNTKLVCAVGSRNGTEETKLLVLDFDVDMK
# GPR151 conf act: GPR151 activators, triplicate retest, confirmation, cell-based, PathHunter beta-arrestin, luminescence; shares compounds with GPR151 activ; GPR151 PathHunter beta-arrestin cells, 90 min; % of EA-reagent control over plate median; activation, % at 11.2 µM; 6,700 tested, under 10 active; AID 1508609, 2020;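 active = mean percent activation across replicates above the confirmation screen cutoff of 4.91%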
# GPR119 counter: GPR119 activators in beta-arrestin cells, counter-screen for GPR151 activator project, cell-based, PathHunter beta-arrestin, luminescence, triplicate; shares compounds with GPR151 activ; AID 1508611, 2020; activation, % at 11.2 µM; 90 min; 0 = compound-well median, 100 = enzyme-acceptor control; 0.3% of 6,700 active;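 active = mean percent activation in the counterscreen above 29.09%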;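 note: counterscreen on off-target GPR119 to flag nonselective hits from the GPR151 activator screen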
# Starred values were filed as active, the others as inactive; . = not tested or not shown.
SMILES,GPR151 activ,TEAD-YAP inh,MITF inh,FBW7 activator,GPR151 conf act,GPR119 counter
COc1ccc(CNC(=O)c2noc(C)c2[N+](=O)[O-])cc1,5.0*,8.6,7.8,-0.1,-0.4,4.5
CN(CCc1ccccn1)Cc1cc2c(cc1[N+](=O)[O-])OCO2,0.9,-8.8,8.0,-0.1,.,.
COCC(=O)N1CCCc2ccc(NS(=O)(=O)c3cc(C)ccc3C)cc21,6.8*,14.3,6.3,0.0,0.3,0.0
CC(C)C1N=C2c3ccccc3N=C(SCC(=O)NCCc3ccccc3)N2C1=O (configuration not stated),5.8*,-5.6,-0.7,0.0,-0.1,4.1
Cc1ccsc1/C=C(\C#N)C(=O)NCc1cccnc1,12.4*,2.1,-6.1,0.1,0.5,-2.3
CCOC(=O)C1=C(C)N(c2ccc(Br)cc2)C(=O)/C1=C\c1ccc(C(=O)OC)cc1,15.9*,-11.8,3.0,-0.7,1.2,0.6
COc1ccc(OC)c(NC(=O)c2nn(-c3ccc(OC)cc3OC)c(=O)c3ccccc23)c1,8.7*,10.2,14.2,0.0,-0.7,-1.4
CCOC(=O)c1sc(NC(=O)CCCOc2ccc(Cl)cc2)nc1C,-0.5,-5.4,-5.5,0.6,.,.
O=S(=O)(c1ccc2c(c1)CCCC2)N1CCN(c2cc(N3CCCC3)ncn2)CC1,-0.4,-0.1,16.2,0.7,.,.
Cc1cc2nc3s/c(=C/c4cc5c(cc4[N+](=O)[O-])OCO5)c(=O)n3c2cc1C,1.9,-5.5,0.5,0.0,.,.
CC1CCCCC1NC(=O)C1c2ccccc2C(=O)N(C)C1c1cccs1 (configuration not stated),7.5*,-8.9,0.2,-0.1,0.5,-6.9
O=C1CCCC2=C1C(c1cc3c(cc1[N+](=O)[O-])OCO3)Nc1ccc(C(=O)c3ccccc3)cc1N2 (configuration not stated),0.5,4.0,10.9,-0.2,.,.
COc1cc(NC(=O)c2ccc3nc(-c4cccc(C(C)=O)c4)sc3c2)cc(OC)c1OC,13.2*,-27.1,7.1,0.1,0.6,2.0
COc1cc(C2C(C#N)=C(N)Oc3n[nH]c(-c4ccccc4)c32)cc(OC)c1OC(=O)N1CCOCC1 (configuration not stated),3.6,-0.9,3.0,-0.3,.,.
CCOc1nc(NC(=O)NS(=O)(=O)c2ccccc2)nc(-c2ccccc2)n1,5.0*,-0.8,2.2,0.2,0.0,0.8
Cc1ccc(OCCOc2ccc(Oc3nc(N(C)C)nc(N(C)C)n3)nn2)cc1,5.3*,-7.3,9.0,-0.1,0.6,12.3
CN(C)N1C(N)=C(C#N)C(c2cccc(Cl)c2Cl)C2=C1CCCC2=O (configuration not stated),5.1*,-18.1,-7.8,0.2,-0.1,1.7
O=C(NC1CCOC1)c1cc(COc2ccc3ncccc3c2)on1 (configuration not stated),5.2*,19.0,-3.2,0.0,-0.2,-13.3
O=c1cc(Cc2ccccc2)nc2c(-c3ccccc3)c[nH]n12,7.4*,16.3,2.6,-0.4,1.0,4.8
CCCCC(=O)Nc1cccc(NC(=O)COc2ccc([N+](=O)[O-])cc2)c1,10.9*,1.3,9.2,-0.1,-0.5,7.2
N#C/C(=C\c1ccc(-c2ccc(F)cc2)o1)C(=O)NCC1CCCO1 (configuration not stated),5.5*,1.3,-3.3,0.0,-0.7,2.2
CCSc1ccccc1C(=O)Nc1cccc([N+](=O)[O-])c1C,0.6,-3.5,12.2,-0.1,.,.
COc1ccc(/C=C2\SC(N)=NC2=O)cc1OC,9.1*,-1.7,18.8,0.0,0.3,10.5
COc1ccc(S(=O)(=O)Nc2cccc(N(C)S(C)(=O)=O)c2)cc1C,-1.4,12.0,8.8,0.2,.,.
COC(=O)c1ccc(CN2CCC(NCc3ccc(C(F)(F)F)nc3)CC2)cc1,-1.2,12.7,7.1,0.1,.,.
SMILES,GPR151 activ,TEAD-YAP inh,MITF inh,FBW7 activator,GPR151 conf act,GPR119 counter
O=C(CCc1nnc(C2(c3ccc(Cl)cc3)CCC2)o1)NCc1ccccn1,5.1*,8.1,13.3,0.2,0.0,-5.6
COc1ccc(-n2cc(-c3ccccc3)c3c(NCCc4ccc(OC)c(OC)c4)ncnc32)cc1,5.1*,3.0,6.9,-0.1,-0.3,11.9
CC(=O)N(C1=C(Cl)C(=O)c2ccccc2C1=O)c1cc(F)cc(F)c1,-0.5,9.6,13.1,0.6,.,.
O=C(Cc1ccccc1)N1CCC(C(=O)N2CCN(c3ccccc3)CC2)CC1,-1.8,3.7,0.0,0.3,.,.
COc1ccc(C(=O)N2CCC(N3CCCC3)CC2)cc1,3.8,-0.5,30.5,-0.1,.,.
COc1ccc(/C=C(\C#N)C(=O)NCc2cccnc2)cc1OC,6.0*,-8.7,-2.4,-0.2,0.4,6.9
COc1cn(CC(=O)Nc2cccc(C)c2)c(CSc2ncccn2)cc1=O,1.6,-5.4,8.5,0.1,.,.
CCOc1ccc(C(=O)NC(=S)Nc2cccnc2)cc1Cl,7.1*,-1.4,-11.8,0.2,0.9,15.5
Cc1ccc(NC(=O)COc2ccccc2C)cc1C,-0.2,-14.2,15.2,0.0,.,.
CCOc1ccc(-n2nc(C(=O)Nc3ccc(OC)c(OC)c3)c3ccccc3c2=O)cc1,5.6*,-5.7,12.0,0.6,-0.8,9.2
O=C(NCCN1CCCCC1)c1cccc(CN(C(=O)c2nc3ccc(-c4cn[nH]c4)cc3s2)C2CC2)c1,-1.0,4.2,31.7,0.6,.,.
C=CCNC(=O)c1nn2cccnc2c1Cl,5.3*,-14.1,-11.6,0.1,0.6,-0.5
Cc1oc(-c2ccc(Cl)cc2)nc1CS(=O)CC(=O)NC(C)C (configuration not stated),9.4*,3.1,5.6,0.0,-0.5,-9.2
Nc1ncc(Br)cc1S(=O)(=O)N(CCc1ccccc1)Cc1ccccc1,9.3*,-5.3,1.1,0.0,0.7,1.0
Cc1cc2cc(CNS(=O)(=O)c3ccc([N+](=O)[O-])cc3)ccc2[nH]1,0.3,4.6,5.3,0.1,.,.
CCCCN(CC)C(=O)/C=C/c1cc(OC)c(OC)c(OC)c1,5.0*,-2.8,-7.2,0.0,-0.1,-6.2
O=C1Cc2ccccc2C(=S)N1,0.3,2.2,5.1,-0.1,.,.
COc1cc(/C=N/Nc2nnc(C(C)(C)C)c(=O)[nH]2)cc(OC)c1OC,6.1*,7.6,3.4,0.0,0.7,-3.4
